Compound activity from PubChem.
Shiga toxin inh = Shiga toxin inhibition. 9.2% of 290,000 active. inhibition, % at 38.7 µM. Vero cells, Shiga toxin protein synthesis inhibition reporter. AID 2315; in the data active = inhibition mostly above about 28%, no sharp cut-off; inactive = mostly below about 43%; also: 0% is about no effect
AmpC inh no detg = AmpC beta-lactamase inhibition without detergent. AmpC nitrocefin hydrolysis, absorbance 480 nm, 0.0001% Triton. Potency, µM (highest dose often 57.1 µM), inactives show at the top dose activity change, negative = inhibition, usual class: inhibitors. 0.52% of 330,000 active. AID 485341;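 also: potency is read from the fitted curve at half-maximal effect; plate controls were no compound for no effect and no enzyme for full effect; nearly all actives have a fitted effect of over 20% in size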
Target sequence (P00811 whole entry, looked up): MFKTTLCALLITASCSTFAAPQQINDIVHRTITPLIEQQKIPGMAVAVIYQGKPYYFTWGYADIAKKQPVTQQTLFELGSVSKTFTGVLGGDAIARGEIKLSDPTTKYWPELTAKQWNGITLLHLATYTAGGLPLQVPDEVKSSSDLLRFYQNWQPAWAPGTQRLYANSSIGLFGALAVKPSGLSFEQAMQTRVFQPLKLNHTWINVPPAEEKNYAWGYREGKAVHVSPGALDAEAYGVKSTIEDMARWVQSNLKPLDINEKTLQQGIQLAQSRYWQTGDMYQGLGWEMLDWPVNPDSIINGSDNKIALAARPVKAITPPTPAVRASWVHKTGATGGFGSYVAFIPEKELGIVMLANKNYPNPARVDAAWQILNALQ
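20 mM phosphate pH 7.0 + 0.01% (detergent screen) or 0.0001% Triton X-100; 5.3 nM AmpC reagent; cpd preinc 15 min RT; nitrocefin (800 uM stock) to start; A480 q20 s × 4 min; Activity was normalised to no-enzyme and no-compound control wells.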
NS1 inh = influenza NS1 inhibition; 0.4% of 270,000 active; Potency, µM (highest dose often 46.1 µM), inactives show top-dose activity, positive = more growth; AID 2326; calls by dose curve; also: potency is read from the fitted curve at half-maximal effect; actives are rising curves; nearly all actives have a fitted effect of over 50% in size
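Compounds were scored for reversing the slow growth caused by influenza A NS1 in S. cerevisiae, measured by optical density at 600 nm. Assay medium contained 2% galactose at pH 6.0; NS1-free yeast of the same strain were the positive control.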
Cycloheximide cs = affects cycloheximide protein synthesis inhibition readout, counter-screen; cell reporter, cycloheximide protein synthesis inhibition counterscreen; max response, %; 12% of 300,000 active; AID 2314; in the data active = max response mostly above about 13%, no sharp cut-off; inactive = mostly below about 14%; also: read at 38.3 µM for the half of the compounds with a filed dose; 0% is about no effect
AmpC inh detg = blocks E. coli AmpC beta-lactamase in detergent assay; AmpC hydrolysis of nitrocefin, absorbance 480 nm, 0.01% Triton; Potency, µM (doses to about 114 µM), without a hit: at the top dose activity change, negative = inhibition, hits mostly inhibitors; 0.041% of 370,000 active;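 also: potency is read from the fitted curve at half-maximal effect; 0% = no-compound wells and -100% = no-enzyme wells; nearly all actives have a fitted effect of over 25% in size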
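20 mM phosphate pH 7.0 + 0.01% (detergent screen) or 0.0001% Triton X-100; 5.3 nM AmpC reagent; cpd preinc 15 min RT; nitrocefin (800 uM stock) to start; A480 q20 s × 4 min; Activity was normalised to no-enzyme and no-compound control wells.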
Active calls of the source: *; ? = inconclusive; nt = no result given; + = active, no number. The entries come from a sample that favours hits as a whole. Unless noted, calls follow the shape of the dose curve; as a rule, active = well fitted curve in the direction sought with a large enough effect; inconclusive = small, poorly fitted or top-dose-only effect, or another doubt; inactive = no such curve, though single readings can be large; an effect the other way counts as inactive or inconclusive.

SMILES	Shiga toxin inh	AmpC inh no detg	NS1 inh	Cycloheximide cs	AmpC inh detg
Cc1cc(Cl)ccc1NS(=O)(=O)c1ccc2c(c1)CC(C)N2C(=O)C1CCC1 (stereo unspecified)	nt	nt	nt	nt	14%
O=C(N/N=C/c1ccc(N2CCOCC2)cc1)c1ccc(NS(=O)(=O)c2cccs2)cc1	13	-38%	nt	8	2%
C(#CC1CCCC1)c1ccc2c(c1)COc1c3ccccc3nn1-2	91*	-38%	0%	14*	-4%
CCCCn1nnc(NC(=O)c2ccc(-c3cccc(Cl)c3)o2)n1	68*	-2%	-55%	33*	-15%
O=C(Nc1cccc2nsnc12)c1ccc(F)cc1	50*	-40%	-8%	30*	7%
Cc1cc([N+](=O)[O-])ccc1NC(=O)c1cccc(NC(=O)C(C)C)c1	108*	-7%	nt	15*	-10%
N#Cc1ccc(N[C@@H]2CCN3C(=O)c4ccccc4[C@@H]3C[C@H]2O)cc1	nt	-15%	nt	nt	nt
CC1CCc2c(C(=O)NCC3CCCO3)csc2C1 (stereo unspecified)	98*	2%	-50%	86*	-8%
O=C(O)/C=C/C(=O)Nc1ccc(-c2ccccc2)cc1	92*	-10%	1%	45*	-1%
O=C(Nc1ccncc1)Nc1ccc(Cl)cc1Cl	21	-53%	-10%	7	?
CC(C)Cn1c(N)c(C(=O)CSc2nncs2)c(=O)n(C)c1=O	nt	-19%	nt	nt	-1%
O=c1c2ccccc2nnn1-c1ccc(Br)cc1	97*	-5%	-1%	44*	0%
CC(=O)c1cccc(NC(=S)NC(=O)c2cccc(Cl)c2)c1	+	-27%	-7%	30*	-1%
CN1CCC(=NNC(=O)c2ccco2)CC1	79*	-8%	-4%	67*	3%
COc1ccccc1CNC(=O)N1CCN(c2ccccc2C)CC1	22	-2%	-12%	5	-15%
Cn1c(/C=N/Nc2nc3ccccc3[nH]2)nc2ccccc21	154*	-27%	nt	34*	3%
Cc1ccc(OCc2ccc(C(=O)NN)o2)c([N+](=O)[O-])c1	36	-2%	10%	37*	0%
Cc1ccc(S(=O)(=O)NCCc2cn3nc(C)c(C)nc3n2)cc1C	-7	0%	-1%	-3	1%
COc1cc2c(cc1NC(=O)COC(=O)c1ccccc1)oc1ccccc12	-5	-27%	7%	5	-9%
COC(=O)c1ccc(N2OC3(C)C=CC2CC3)cc1 (stereo unspecified)	+	-9%	-5%	56*	-9%
CCC(CC)c1nnc(NC(=O)Oc2ccccc2)s1	-4	-4%	25%	-2	7%
Cc1ccc(NC(=O)c2ccco2)c(NC(=O)c2cccs2)c1	-5	-26%	2%	9	-6%
Cc1cc2nc3c(=O)[nH]c(=O)nc-3n(C)c2cc1C=O	-17	nt	nt	-13	nt
Cc1ccc(NC(=O)c2cc(-c3ccccc3)nn2-c2ccccc2)cc1	-15	-18%	-3%	-2	-6%
COc1cc(C(=O)NCc2nnc(SCC(=O)Nc3nc4ccccc4s3)o2)cc(OC)c1OC	46*	-47%	?	14*	-8%
SMILES	Shiga toxin inh	AmpC inh no detg	NS1 inh	Cycloheximide cs	AmpC inh detg
CCCCCCOc1ccc(C(=O)O)cc1	42*	-11%	-78%	16*	5%
O=C(NCc1ccncc1)c1ccc2nc(Cc3ccccc3F)oc2c1	15	41%	3%	16*	5%
Cn1c(CC(=O)Nc2ccccc2F)nnc1SCC(=O)N1CCOCC1	42	0%	4%	30*	2%
O=C(N/N=C/c1cccnc1)c1ccc2c(c1)OCCO2	42*	-21%	?	42*	4%
CCCc1cc(=O)[nH]c(SCc2nc3ccccc3s2)n1	5	-30%	4%	52	-9%
O=C(NNC(=O)C1CCC1)c1ccccc1F	nt	2%	nt	nt	-12%
Cc1cc(OCCCSc2nc(-c3ccc(C(C)(C)C)cc3)nc3cc(=O)[nH]n23)ccc1Cl	nt	nt	nt	nt	0%
CC1(C)CC(=O)C=C(NNC(=O)c2ccc(N)cc2)C1	6	-54%	17%	6	-7%
O=[N+]([O-])c1cc2c(cc1/C=N/n1c(-c3ccccc3)n[nH]c1=S)OCO2	55*	-31%	24%	43*	0%
